# ± gives the standard deviation.
# T1: HaloTag-ATRX ADD domain (163-292)
# T1 chain: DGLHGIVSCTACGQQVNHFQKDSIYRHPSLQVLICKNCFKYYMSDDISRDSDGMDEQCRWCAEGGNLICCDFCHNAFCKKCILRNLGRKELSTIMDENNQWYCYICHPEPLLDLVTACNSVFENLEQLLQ
# How the values were obtained:
# Assay in all cases: peptide microarray binding signal (635 nm), min-max normalized on array (fraction of array maximum); higher = stronger binding
# Conditions in all cases: peptide region: H3 112-124
# [1] = target: T1, HaloTag-ATRX ADD domain (163-292)
# How it was run: (§1)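 Binding signal is the mean intensity of triplicate spots, min-max scaled within each library. Histone 13-mer peptide–cellulose conjugates were spotted in triplicate on nitrocellulose with a Cy3 tracer and blocked overnight at 4°C. Probing lasted 1 h at 4°C, either with biotin-labelled HaloTag reader fusions (10 nM to 1 μM) and streptavidin-Alexa Fluor 647 or with rabbit histone antibodies (1:10,000 to 1:2,000) and anti-rabbit Alexa 647. An Axon GenePix 4000B read signal at 635 nm and misprints at 532 nm.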
# [2] = target: HaloTag-ING2 PHD (mouse Ing2 200-280)
# How it was run: as §1
# [3] = target: anti-H3K4me3 antibody ab8580
# How it was run: as §1
# [4] = target: anti-H3K9me3 antibody ab8898
# How it was run: as §1
# [5] = peptide modifications: H3K115me2 H3R116me2a, binder concentration: 1:2,000 dilution
# [6] = peptide modifications: H3K115me2 H3R116me2a, binder concentration: 1:10,000 dilution
# [7] = peptide modifications: H3K115me2 H3R116me1, binder concentration: 1:2,000 dilution
# [8] = peptide modifications: H3K115me2 H3R116me1, binder concentration: 1:10,000 dilution
# [9] = peptide modifications: H3K115me2 H3K122ac, binder concentration: 1:2,000 dilution
# [10] = peptide modifications: H3K115me2 H3K122ac, binder concentration: 1:10,000 dilution
# [11] = peptide modifications: H3K115me2 H3K122me1, binder concentration: 1:2,000 dilution
# [12] = peptide modifications: H3K115me2 H3K122me1, binder concentration: 1:10,000 dilution
# [13] = peptide modifications: H3K115me2 H3R116cit, binder concentration: 1:2,000 dilution
# [14] = peptide modifications: H3K115me2 H3R116cit, binder concentration: 1:10,000 dilution
# [15] = peptide modifications: H3K115me1 H3R116me2s, binder concentration: 1:2,000 dilution
# [16] = peptide modifications: H3K115me1 H3R116me2s, binder concentration: 1:10,000 dilution
# [17] = peptide modifications: H3K115me1 H3R116me2a, binder concentration: 1:2,000 dilution
# [18] = peptide modifications: H3K115me1 H3R116me2a, binder concentration: 1:10,000 dilution
# [19] = peptide modifications: H3K115me2 H3K122me2, binder concentration: 1:2,000 dilution
# [20] = peptide modifications: H3K115me2 H3K122me2, binder concentration: 1:10,000 dilution
# [21] = peptide modifications: H3K115me2 H3K122me3, binder concentration: 1:2,000 dilution
# [22] = peptide modifications: H3K115me2 H3K122me3, binder concentration: 1:10,000 dilution
# [23] = peptide modifications: H3K115me2, binder concentration: 1:2,000 dilution
# [24] = peptide modifications: H3K115me2, binder concentration: 1:10,000 dilution
binder,measurement,setting,value
IHAKRVTIMPKDI [H3 112-124 I H A Kme2 Rme2a V T I M P K D I],peptide microarray binding signal,"[1]; peptide modifications: H3K115me2 H3R116me2a, binder concentration: 50 nM",0.00392 ± 0.00012
same,peptide microarray binding signal,"[1]; peptide modifications: H3K115me2 H3R116me2a, binder concentration: 500 nM",0.0121 ± 0.00062
same,peptide microarray binding signal,"[2]; peptide modifications: H3K115me2 H3R116me2a, binder concentration: 10 nM",0.013 ± 0.0011
same,peptide microarray binding signal,"[2]; peptide modifications: H3K115me2 H3R116me2a, binder concentration: 100 nM",0.015 ± 0.0041
same,peptide microarray binding signal,[3]; [5],0.00655 ± 0.00081
same,peptide microarray binding signal,[3]; [6],0.00291 ± 6.6e-05
same,peptide microarray binding signal,[4]; [5],0.00612 ± 0.00057
same,peptide microarray binding signal,[4]; [6],0.00346 ± 0.00033
IHAKRVTIMPKDI [H3 112-124 I H A Kme2 Rme V T I M P K D I],peptide microarray binding signal,"[1]; peptide modifications: H3K115me2 H3R116me1, binder concentration: 50 nM",0.00978 ± 0.00067
same,peptide microarray binding signal,"[1]; peptide modifications: H3K115me2 H3R116me1, binder concentration: 500 nM",0.0323 ± 0.001
same,peptide microarray binding signal,"[2]; peptide modifications: H3K115me2 H3R116me1, binder concentration: 10 nM",0.0352 ± 0.017
same,peptide microarray binding signal,"[2]; peptide modifications: H3K115me2 H3R116me1, binder concentration: 100 nM",0.0291 ± 0.0025
same,peptide microarray binding signal,[3]; [7],0.0244 ± 0.00081
same,peptide microarray binding signal,[3]; [8],0.0144 ± 0.0052
same,peptide microarray binding signal,[4]; [7],0.00761 ± 0.0024
same,peptide microarray binding signal,[4]; [8],0.0104 ± 0.00061
IHAKRVTIMPKDI [H3 112-124 I H A Kme2 R V T I M P Kac D I],peptide microarray binding signal,"[1]; peptide modifications: H3K115me2 H3K122ac, binder concentration: 50 nM",0.00357 ± 5.2e-05
same,peptide microarray binding signal,"[1]; peptide modifications: H3K115me2 H3K122ac, binder concentration: 500 nM",0.006 ± 0.00044
same,peptide microarray binding signal,"[2]; peptide modifications: H3K115me2 H3K122ac, binder concentration: 10 nM",0.0178 ± 0.0029
same,peptide microarray binding signal,"[2]; peptide modifications: H3K115me2 H3K122ac, binder concentration: 100 nM",0.0235 ± 0.0049
same,peptide microarray binding signal,[3]; [9],0.00145 ± 0.00019
same,peptide microarray binding signal,[3]; [10],0.00188 ± 0.00012
same,peptide microarray binding signal,[4]; [9],0.00186 ± 0.00037
same,peptide microarray binding signal,[4]; [10],0.00277 ± 0.00067
IHAKRVTIMPKDI [H3 112-124 I H A Kme2 R V T I M P Kme D I],peptide microarray binding signal,"[1]; peptide modifications: H3K115me2 H3K122me1, binder concentration: 50 nM",0.00398 ± 8.3e-05
same,peptide microarray binding signal,"[1]; peptide modifications: H3K115me2 H3K122me1, binder concentration: 500 nM",0.00852 ± 0.00012
same,peptide microarray binding signal,"[2]; peptide modifications: H3K115me2 H3K122me1, binder concentration: 10 nM",0.0224 ± 0.00092
same,peptide microarray binding signal,"[2]; peptide modifications: H3K115me2 H3K122me1, binder concentration: 100 nM",0.0286 ± 0.0023
same,peptide microarray binding signal,[3]; [11],0.0024 ± 0.00012
same,peptide microarray binding signal,[3]; [12],0.002853 ± 2.4e-05
same,peptide microarray binding signal,[4]; [11],0.0016 ± 2.9e-05
same,peptide microarray binding signal,[4]; [12],0.001441 ± 1.4e-05
IHAKRVTIMPKDI [H3 112-124 I H A Kme2 Rcit V T I M P K D I],peptide microarray binding signal,"[1]; peptide modifications: H3K115me2 H3R116cit, binder concentration: 50 nM",0.00386 ± 8.5e-05
same,peptide microarray binding signal,"[1]; peptide modifications: H3K115me2 H3R116cit, binder concentration: 500 nM",0.008 ± 0.00037
same,peptide microarray binding signal,"[2]; peptide modifications: H3K115me2 H3R116cit, binder concentration: 10 nM",0.0196 ± 0.00092
same,peptide microarray binding signal,"[2]; peptide modifications: H3K115me2 H3R116cit, binder concentration: 100 nM",0.0271 ± 0.0013
same,peptide microarray binding signal,[3]; [13],0.00257 ± 8.7e-05
same,peptide microarray binding signal,[3]; [14],0.00211 ± 6.7e-05
same,peptide microarray binding signal,[4]; [13],0.00118 ± 5.6e-05
same,peptide microarray binding signal,[4]; [14],0.00133 ± 4e-05
IHAKRVTIMPKDI [H3 112-124 I H A Kme Rme2s V T I M P K D I],peptide microarray binding signal,"[1]; peptide modifications: H3K115me1 H3R116me2s, binder concentration: 50 nM",0.00257 ± 2.3e-05
same,peptide microarray binding signal,"[1]; peptide modifications: H3K115me1 H3R116me2s, binder concentration: 500 nM",0.00552 ± 0.00018
same,peptide microarray binding signal,"[2]; peptide modifications: H3K115me1 H3R116me2s, binder concentration: 10 nM",0.004 ± 0.00015
same,peptide microarray binding signal,"[2]; peptide modifications: H3K115me1 H3R116me2s, binder concentration: 100 nM",0.00716 ± 0.00083
same,peptide microarray binding signal,[3]; [15],0.000906 ± 2.8e-05
same,peptide microarray binding signal,[3]; [16],0.00137 ± 1.3e-05
same,peptide microarray binding signal,[4]; [15],0.00156 ± 0.00014
same,peptide microarray binding signal,[4]; [16],0.00127 ± 1.3e-05
IHAKRVTIMPKDI [H3 112-124 I H A Kme Rme2a V T I M P K D I],peptide microarray binding signal,"[1]; peptide modifications: H3K115me1 H3R116me2a, binder concentration: 50 nM",0.005172 ± 3.7e-05
same,peptide microarray binding signal,"[1]; peptide modifications: H3K115me1 H3R116me2a, binder concentration: 500 nM",0.0151 ± 0.00091
same,peptide microarray binding signal,"[2]; peptide modifications: H3K115me1 H3R116me2a, binder concentration: 10 nM",0.0102 ± 0.00057
same,peptide microarray binding signal,"[2]; peptide modifications: H3K115me1 H3R116me2a, binder concentration: 100 nM",0.0244 ± 0.0083
same,peptide microarray binding signal,[3]; [17],0.00434 ± 0.00096
same,peptide microarray binding signal,[3]; [18],0.00297 ± 8.7e-05
same,peptide microarray binding signal,[4]; [17],0.0064 ± 0.00053
same,peptide microarray binding signal,[4]; [18],0.00317 ± 0.00013
IHAKRVTIMPKDI [H3 112-124 I H A Kme2 R V T I M P Kme2 D I],peptide microarray binding signal,"[1]; peptide modifications: H3K115me2 H3K122me2, binder concentration: 50 nM",0.003981 ± 1.6e-05
same,peptide microarray binding signal,"[1]; peptide modifications: H3K115me2 H3K122me2, binder concentration: 500 nM",0.00729 ± 0.00043
same,peptide microarray binding signal,"[2]; peptide modifications: H3K115me2 H3K122me2, binder concentration: 10 nM",0.0277 ± 0.0045
same,peptide microarray binding signal,"[2]; peptide modifications: H3K115me2 H3K122me2, binder concentration: 100 nM",0.0324 ± 0.0023
same,peptide microarray binding signal,[3]; [19],0.00387 ± 0.0014
same,peptide microarray binding signal,[3]; [20],0.00382 ± 0.00021
same,peptide microarray binding signal,[4]; [19],0.0021 ± 6.7e-05
same,peptide microarray binding signal,[4]; [20],0.002076 ± 1.9e-05
IHAKRVTIMPKDI [H3 112-124 I H A Kme2 R V T I M P Kme3 D I],peptide microarray binding signal,"[1]; peptide modifications: H3K115me2 H3K122me3, binder concentration: 50 nM",0.00401 ± 7.2e-05
same,peptide microarray binding signal,"[1]; peptide modifications: H3K115me2 H3K122me3, binder concentration: 500 nM",0.0105 ± 0.00042
same,peptide microarray binding signal,"[2]; peptide modifications: H3K115me2 H3K122me3, binder concentration: 10 nM",0.0258 ± 0.0013
same,peptide microarray binding signal,"[2]; peptide modifications: H3K115me2 H3K122me3, binder concentration: 100 nM",0.0359 ± 0.0052
same,peptide microarray binding signal,[3]; [21],0.00289 ± 0.00018
same,peptide microarray binding signal,[3]; [22],0.00274 ± 0.00017
same,peptide microarray binding signal,[4]; [21],0.0105 ± 0.0013
same,peptide microarray binding signal,[4]; [22],0.00536 ± 0.00056
IHAKRVTIMPKDI [H3 112-124 I H A Kme2 R V T I M P K D I],peptide microarray binding signal,"[1]; peptide modifications: H3K115me2, binder concentration: 50 nM",0.0058 ± 7e-05
same,peptide microarray binding signal,"[1]; peptide modifications: H3K115me2, binder concentration: 500 nM",0.012 ± 0.0003
same,peptide microarray binding signal,"[2]; peptide modifications: H3K115me2, binder concentration: 10 nM",0.0144 ± 0.00078
same,peptide microarray binding signal,"[2]; peptide modifications: H3K115me2, binder concentration: 100 nM",0.0293 ± 0.0017
same,peptide microarray binding signal,[3]; [23],0.00506 ± 0.00089
same,peptide microarray binding signal,[3]; [24],0.00588 ± 0.00054
same,peptide microarray binding signal,[4]; [23],0.00495 ± 0.00045
same,peptide microarray binding signal,[4]; [24],0.00479 ± 0.00031

# From the supplement of paper PMC4022240
